# Test results taken from PubChem BioAssay AID493087 (The Scripps Research Institute Molecular Screening Center, 2011).
# About 240 (0.071%) of roughly 340,000 compounds were called active. The sample holds actives, similar compounds and a random draw of the others, so the mix is not that of the screen.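 Rule for the calls: active = activation above the mean of all tested compounds plus 3 SD, set per screening campaign (cut at about 17% in these data); inactive = the rest.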
# Target: Insulin-degrading enzyme (Homo sapiens) (UniProt P14735)
# Sequence (P14735 whole entry, looked up): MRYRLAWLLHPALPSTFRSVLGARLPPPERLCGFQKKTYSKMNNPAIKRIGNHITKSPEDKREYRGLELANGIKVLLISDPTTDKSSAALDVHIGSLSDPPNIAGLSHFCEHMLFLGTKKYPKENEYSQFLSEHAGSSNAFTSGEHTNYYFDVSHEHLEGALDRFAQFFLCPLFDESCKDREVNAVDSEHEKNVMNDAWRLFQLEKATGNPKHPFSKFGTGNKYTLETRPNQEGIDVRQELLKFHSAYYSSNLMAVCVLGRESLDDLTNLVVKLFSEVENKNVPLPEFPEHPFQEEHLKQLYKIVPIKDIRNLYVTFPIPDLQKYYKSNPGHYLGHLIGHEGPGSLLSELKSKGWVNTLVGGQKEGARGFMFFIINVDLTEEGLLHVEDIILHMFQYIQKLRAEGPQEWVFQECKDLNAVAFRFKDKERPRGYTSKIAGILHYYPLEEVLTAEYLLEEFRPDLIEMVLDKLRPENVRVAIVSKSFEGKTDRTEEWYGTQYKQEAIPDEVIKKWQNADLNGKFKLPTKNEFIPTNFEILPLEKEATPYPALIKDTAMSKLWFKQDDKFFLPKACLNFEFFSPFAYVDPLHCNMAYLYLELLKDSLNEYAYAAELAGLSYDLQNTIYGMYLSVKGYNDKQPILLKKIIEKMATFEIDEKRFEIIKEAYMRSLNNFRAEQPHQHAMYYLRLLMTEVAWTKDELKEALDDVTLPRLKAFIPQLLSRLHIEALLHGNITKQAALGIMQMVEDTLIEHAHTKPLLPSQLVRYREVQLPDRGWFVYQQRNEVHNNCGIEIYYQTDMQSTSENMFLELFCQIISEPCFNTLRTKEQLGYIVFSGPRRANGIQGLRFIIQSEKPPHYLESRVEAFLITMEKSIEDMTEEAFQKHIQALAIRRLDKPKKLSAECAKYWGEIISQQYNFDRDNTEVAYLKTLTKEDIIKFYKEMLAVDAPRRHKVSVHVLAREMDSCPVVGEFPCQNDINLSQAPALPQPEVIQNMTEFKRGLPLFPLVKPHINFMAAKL
# Experiment: human IDE activators in live cells, primary screen, fluorescence polarization, HEK cells, FAbeta-B substrate (AID 493087)
# Settings: FAbeta-B cleavage, at 5.96 µM, stronger effect = higher value, 0% vehicle, 100% cell-free pure enzyme wells
row,Structure (SMILES),activation
1,COc1ccc(C2NC(=O)c3ccccc3N2)cc1 (configuration not stated),3.47% (inactive)
2,C#CCOCCOCCOCCNc1nc(N2CCOCC2)nc(N2CCN(C(=O)[C@H](Cc3ccc(O)cc3)n3cc(CCO)nn3)CC2)n1,-1.07% (inactive)
3,CCOC(=O)C1(CC2CCCCO2)CCN(Cc2nc(-c3cccs3)oc2C)CC1 (configuration not stated),-1.12% (inactive)
4,CN(CC(=O)NC1CCCCC1)S(=O)(=O)c1cccc2cccnc12,4.22% (inactive)
5,CCOC(=O)c1cccc(NC(=O)CN2C(=O)C3CC=CCC3C2=O)c1 (configuration not stated),1.23% (inactive)
6,Cc1cccc(NC(=O)CSc2nnc(CCNC(=O)OC(C)(C)C)o2)c1C,-0.87% (inactive)
7,CCCC(C)C(=O)OCC(=O)Nc1c(Br)cc(C)cc1Br (configuration not stated),4.33% (inactive)
8,CCC(=O)NNc1cc(=O)c2c(=O)n(C)c(=O)n(C)c2[nH]1,3.85% (inactive)
9,CCCC[C@@H]1CN=C(N)N1CCc1cc(C(F)(F)F)cc(C(F)(F)F)c1,5.76% (inactive)
10,CCOC(=O)N1CCN(Cc2nc3ccc([N+](=O)[O-])cc3c(=O)n2-c2cccc(OC)c2)CC1,1.47% (inactive)
11,COc1ccc(N2CCN(C(=O)c3ccc(N4CCCCS4(=O)=O)cc3)CC2)cc1,1.3% (inactive)
12,Cn1nccc1C(=O)N1CCCC(C(=O)c2ccc(Oc3ccccc3)cc2)C1 (configuration not stated),-8.2% (inactive)
13,COC(=O)c1ccc(CNC(=O)Cn2cc(C)c(=O)[nH]c2=O)cc1,4.54% (inactive)
14,COc1ccc(NS(=O)(=O)c2ccc(N3CCN(CCO)CC3)c([N+](=O)[O-])c2)cc1,4.53% (inactive)
15,O=C1/C(=C\c2ccc(O)cc2)CCC1CNc1ccc(Cl)cc1 (configuration not stated),-1.61% (inactive)
16,CC1CCN(C(=O)CCNC(=O)c2ccccc2)CC1,4.37% (inactive)
17,CC(C)(C)c1nnc2sc(SCC(O)=C(C#N)c3nc4ccccc4[nH]3)nn2c1=O,-2.57% (inactive)
18,O=C(Nc1cc2c3c(c1)C1CCCC1CN3CC1CCCC21)c1ccc([N+](=O)[O-])cc1 (configuration not stated),1.32% (inactive)
19,O=C1OCC2=C1C(c1ccccc1)CC(=O)N2c1cccc(F)c1 (configuration not stated),2.91% (inactive)
20,CCOc1cc(/C=C2\SC(N3CCCC(C)C3)=NC2=O)ccc1O (configuration not stated),-15.9% (inactive)
21,Cc1cc2oc(C(=O)Nc3c(C)n(C)n(-c4ccccc4)c3=O)c(C)c2cc1Cl,1.29% (inactive)
22,CCOC(=O)/C=C/c1ccc(C(F)(F)F)cc1S(=O)(=O)NC(C)(C)C,-1.81% (inactive)

row,Structure (SMILES),activation
1,O=C(CNC(=O)OCc1ccccc1)Oc1cc2oc(=O)cc(-c3ccccc3)c2cc1Cl,3.87% (inactive)
2,O=C1CC(c2ccccc2)C(=O)N2C(=O)CC(c3ccccc3)C(=O)N12 (configuration not stated),3.82% (inactive)
3,CN(C(=O)CSc1nnc(C2CC2)n1C)C1CCCc2ccccc21 (configuration not stated),0.43% (inactive)
4,CCOc1ccc(CCNC(=O)COC(=O)C2CCN(S(=O)(=O)c3ccccc3)CC2)cc1OCC,2.21% (inactive)
5,CCN(CC)CCCC(C)n1c2nc(=O)[nH]c(=O)c-2nc2cc(Cl)ccc21 (configuration not stated),75.3% (active)
6,O=C(O)c1ccc(S(=O)(=O)N2CCC(Cc3ccccc3)CC2)cc1,-5.76% (inactive)
7,Cc1ccccc1OC/C(O)=C(\C#N)c1nc2ccccc2[nH]1,22.2% (active)
8,CC1=C(C)CC(C(=O)NNC(=O)c2csc3c2CCC(C(C)(C)C)C3)C(C(=O)O)C1 (configuration not stated),4.06% (inactive)
9,N#Cc1cccc(CN2CCC(=O)N([C@H](CO)c3ccccc3)CC2)c1,2.37% (inactive)
10,CNC(=O)NC(=O)C(OC(=O)c1cccc(S(=O)(=O)N2CCCCC2)c1)c1ccccc1 (configuration not stated),-3.23% (inactive)
11,C=CCn1c(=O)c(C(=O)NCc2ccc3c(c2)OCO3)c(O)c2ccccc21,3.17% (inactive)
12,Cc1noc(C)c1CSCC(=O)Nc1ccc(Br)cc1Cl,2.79% (inactive)
13,CC1CCN(C(=O)C2CCN(S(=O)(=O)N3CCC4(CC3)OCCO4)CC2)CC1,0.48% (inactive)
14,C#CCOCCOCCOCCNc1nc(N2CCN(C(=O)Cn3cc(CCCCN)nn3)CC2)nc(N2CCN(C(=O)[C@H](CCCCN)n3cc(CCC(=O)O)nn3)CC2)n1,-2.39% (inactive)
15,Cc1noc(C)c1C(=O)OC(C)C(=O)Nc1ccc2c(c1)OCO2 (configuration not stated),0.42% (inactive)
16,CC(C)[C@@H](C(=O)OCC(=O)c1ccc2c(c1)NC(=O)CO2)N1C(=O)c2ccccc2C1=O,6.47% (inactive)
17,Cc1ccc(CC(=O)N(C)CC(=O)N(CC(C)C)c2c(N)n(CC(C)C)c(=O)[nH]c2=O)cc1C,-3.16% (inactive)
18,CCOC(=O)C1CCCN(S(=O)(=O)c2ccc3c(c2)C(C)(C)C(=O)N3C)C1 (configuration not stated),4.3% (inactive)
19,COc1ccc(C2C(C#N)=C(N)Oc3n[nH]c(C)c32)cc1CN1CCN(c2ccc(F)cc2)CC1 (configuration not stated),-3.14% (inactive)
20,Cc1ccc(NC2CCCN(C(=O)CCC3(C)CC3)C2)cc1C (configuration not stated),3.99% (inactive)
21,Cc1ccc(S(=O)(=O)N(C)C)cc1NC(=O)CN1c2cccc3cccc(c23)S1(=O)=O,-4.07% (inactive)
22,Cc1ccccc1CSCCNC(=O)c1ccc(N(C)S(=O)(=O)c2ccccc2)cc1,1.48% (inactive)

row,Structure (SMILES),activation
1,C#CCOCCOCCOCCNc1nc(N2CCN(C(=O)[C@H](CCC(=O)O)n3cc(CN)nn3)CC2)nc(N2CCN(C(=O)[C@H](CCC(=O)O)n3cc(CN)nn3)CC2)n1,1.77% (inactive)
2,C#CCOCCOCCOCCNc1nc(N2CCN(C(=O)CCCCCCCCCCNC(=O)[C@H]([C@@H](C)CC)n3cc(CCCCN=C(N)N)nn3)CC2)nc(N2CCN(C(=O)CCCCCCCCCCNC(=O)[C@H](CO)n3cc(CCCSC)nn3)CC2)n1,58% (active)
3,Cc1ccc(-c2nc(COC(=O)c3c(C)noc3C)cs2)cc1,-2.15% (inactive)
4,Cc1ccc(S(=O)(=O)N2C[C@@H]3CCCC[C@@H]3[C@@H](C)[C@H]2c2cn(Cc3ccccc3)c3ccc(F)cc23)cc1,0.65% (inactive)
5,CSc1nnnn1-c1c(C)cc(C)cc1C,-3% (inactive)
6,COC(=O)[C@]1(S(=O)(=O)c2ccccc2)C[C@@H]2ON=C(c3ccc(OC)cc3)[C@@H]2C1,-5.33% (inactive)
7,COc1ccccc1/C=C/C1=NC(=C\N(C)C)/C(=O)O1,-5.01% (inactive)
8,Cn1c2ccccc2c2cc(/C=C(\NC(=O)c3ccccc3)C(=O)NCC(=O)O)ccc21,-43.6% (inactive)
9,COc1cc2c3c(c1)/C(=C1/SC(=S)NC1=O)C(=O)N3C(C)(C)C=C2C,3.91% (inactive)
10,CC(=O)Nc1ccc(S(=O)(=O)NCC(=O)OCc2cc(=O)oc3ccc4ccccc4c23)cc1,3.05% (inactive)
11,Fc1cccc(CSc2nnc3ccc(-c4ccncc4)nn23)c1,11% (inactive)
12,COc1ccc(Cn2cc(CN3CCS(=O)(=O)N(Cc4ccc(-c5cccc(Cl)c5)cc4)C(C)C3=O)nn2)cc1 (configuration not stated),1.16% (inactive)
13,CCOC(=O)CSc1nnc(CNC(=O)c2cccs2)n1-c1cc(OC)ccc1OC,0.94% (inactive)
14,Cc1cccc2c1cnn2C(=O)CCC(=O)NC1CCCCC1,0.37% (inactive)
15,COC(=O)c1sc2[nH]c(=S)n(N)c(=O)c2c1C,3.84% (inactive)
16,CN(C)S(=O)(=O)c1ccc(N2CCCC2=O)c([N+](=O)[O-])c1,5.59% (inactive)
17,O=C(CSc1ncnc2sccc12)NC1CCS(=O)(=O)C1 (configuration not stated),6.28% (inactive)
18,CCN1CCN(C(=O)C2(NC(=O)Nc3cccc(F)c3)CCCCC2)CC1,4.93% (inactive)
19,COc1ccc(-c2oc3ncn(Cc4ccco4)c(=N)c3c2-c2ccc(OC)cc2)cc1,5.41% (inactive)
20,O=C(NCc1ccncc1)C(=O)NCC1OCCN1S(=O)(=O)c1ccc(Br)cc1 (configuration not stated),1.15% (inactive)
21,Oc1ccc(C2Nc3cccc4cccc(c34)N2)cc1,19.4% (active)
22,CCC(=O)Nc1cccc(C2=NOC3(C2)C[C@@H](C(N)=O)N(C(=O)c2cc([N+](=O)[O-])cc([N+](=O)[O-])c2C)C3)c1 (some centres not stated),5.78% (inactive)

row,Structure (SMILES),activation
1,COc1ccc(-c2c(-c3cc(OC)cc(OC)c3)n(C)c3ccc(-c4ccn[nH]4)cc23)cc1,1.2% (inactive)
2,NC(=O)COC(=O)c1ccc2c(c1)C(=O)N(Cc1ccco1)C2=O,1.77% (inactive)
3,S=C1Nc2cc(Cl)ccc2Sc2ccccc21,0.11% (inactive)
4,CCc1nccn1S(=O)(=O)c1cccc([N+](=O)[O-])c1,6.7% (inactive)
5,CCOCCCNC(=O)c1c[nH]c2cc(C)ccc2c1=O,4.46% (inactive)
6,Cc1ccc(S(=O)(=O)N(C)CC(=O)NCC(c2ccc(F)cc2)N2CCOCC2)cc1 (configuration not stated),1.51% (inactive)
7,Cc1c(CN2CCC(CO)(CCOc3ccccc3)CC2)[nH]c2ccc(Cl)cc12,24.6% (active)
8,Cc1cc(C)cc(NC(=O)NC2CCCCCCC2)c1,0.99% (inactive)
9,COc1ccc(C(=O)CN2C(=O)NC(C)(c3ccc(C)cc3)C2=O)cc1OC (configuration not stated),-1.44% (inactive)
10,Cc1ccc(CNC(=O)C2CCN(S(=O)(=O)c3ccc4nc5c(c(C(=O)O)c4c3)CC(C)CC5)CC2)cc1 (configuration not stated),-1.27% (inactive)
11,COc1ccc(S(=O)(=O)N2CCN(c3cnccn3)CC2)cc1,0.13% (inactive)
12,COc1ccc(C2=NOC(C(=O)NCc3ccco3)C2)cc1OC (configuration not stated),-0.49% (inactive)
13,O=C1c2ccccc2C(=O)N1CCC(c1ccccc1)c1ccco1 (configuration not stated),7.64% (inactive)
14,CCCCSCCCNC(=O)C1CCC(CNS(=O)(=O)c2ccc(NC(C)=O)cc2)CC1 (configuration not stated),-0.18% (inactive)
15,NS(=O)(=O)c1ccc(NC2=CC(c3ccc(F)cc3)N(c3ccc(S(N)(=O)=O)cc3)C2=O)cc1 (configuration not stated),1.07% (inactive)
16,CC(C#N)(NC(=O)CN1CCN(S(=O)(=O)c2cc(C(F)(F)F)ccc2Cl)CC1)C1CC1 (configuration not stated),5.5% (inactive)
17,CC(=O)c1cccc(-n2nnnc2SCC(=O)NNC(=O)C2CCCCC2)c1,6.48% (inactive)
18,CCOc1ccc(N2C(=O)/C(=C/c3ccc(C)o3)N(C)C2=S)cc1,2.68% (inactive)
19,COCCNC(=O)COc1ccccc1C,3.83% (inactive)
20,Cc1ccc(CNC(=O)CCCNC(=O)c2ccc(Cl)cc2)n1C,5.76% (inactive)
21,COc1ccc(S(=O)(=O)c2c[nH]c(=S)[nH]c2=O)cc1Cl,-1.33% (inactive)
